# Hits are enriched below; roughly 1.5% of the tested compounds scored in any of these assays.
# OTUD3 inh – inhibitors of human OTUD3 deubiquitinase. purified OTUD3, Ub-rhodamine fluorescence, 2 h. inhibition, % at 25 µM. 0.7% of 47,000 active. AID 1645858
# USP7 block – inhibitors of human USP7 deubiquitinase | Q93009 | purified USP7, Ub-rhodamine cleavage fluorescence | inhibition, % at 20 µM | 0.3% of 47,000 active
# Target sequence (Q93009 whole entry, looked up): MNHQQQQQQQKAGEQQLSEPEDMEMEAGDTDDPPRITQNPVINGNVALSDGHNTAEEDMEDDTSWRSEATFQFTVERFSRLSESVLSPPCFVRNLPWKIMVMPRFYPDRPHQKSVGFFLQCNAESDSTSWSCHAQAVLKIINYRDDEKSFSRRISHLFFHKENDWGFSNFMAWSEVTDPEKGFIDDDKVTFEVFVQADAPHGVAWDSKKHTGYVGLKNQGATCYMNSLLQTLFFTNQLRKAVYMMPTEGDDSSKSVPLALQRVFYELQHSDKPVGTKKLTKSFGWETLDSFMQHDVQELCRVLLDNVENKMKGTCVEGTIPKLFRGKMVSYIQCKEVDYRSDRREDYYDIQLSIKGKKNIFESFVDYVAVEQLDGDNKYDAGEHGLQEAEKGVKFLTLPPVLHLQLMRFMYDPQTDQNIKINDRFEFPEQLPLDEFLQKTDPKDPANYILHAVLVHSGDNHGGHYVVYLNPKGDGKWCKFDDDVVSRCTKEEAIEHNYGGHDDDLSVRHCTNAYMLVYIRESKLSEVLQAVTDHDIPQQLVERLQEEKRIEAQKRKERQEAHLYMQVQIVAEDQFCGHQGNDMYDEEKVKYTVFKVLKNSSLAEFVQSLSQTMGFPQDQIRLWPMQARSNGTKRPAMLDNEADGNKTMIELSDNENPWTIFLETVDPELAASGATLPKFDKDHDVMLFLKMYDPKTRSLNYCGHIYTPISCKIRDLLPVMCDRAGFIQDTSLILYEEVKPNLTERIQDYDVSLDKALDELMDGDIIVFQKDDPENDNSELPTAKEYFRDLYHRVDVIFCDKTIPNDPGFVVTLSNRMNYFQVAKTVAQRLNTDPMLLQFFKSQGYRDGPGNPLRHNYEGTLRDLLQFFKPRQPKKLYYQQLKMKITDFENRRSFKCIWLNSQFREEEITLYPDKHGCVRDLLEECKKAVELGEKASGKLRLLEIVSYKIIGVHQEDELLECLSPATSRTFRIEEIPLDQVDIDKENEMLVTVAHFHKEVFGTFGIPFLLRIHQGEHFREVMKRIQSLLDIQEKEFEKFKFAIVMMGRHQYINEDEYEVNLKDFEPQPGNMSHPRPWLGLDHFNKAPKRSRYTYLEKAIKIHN
# USP10 inh – inhibitors of human USP10 deubiquitinase; Q14694; purified USP10, Ub-rhodamine fluorescence, 60 min; inhibition, % at 20 µM; 1.1% of 47,000 active; AID 1645856
# UCHL1 block – human UCHL1 deubiquitinase inhibition. P09936. inhibition, % at 20 µM. purified UCHL1, Ub-rhodamine cleavage fluorescence. 0.2% of 47,000 active
# Starred values were filed as active, the others as inactive. No stated cut-off is given here; in the data, active means inhibition above about 30%; inactive means the rest.
SMILES,OTUD3 inh,USP7 block,USP10 inh,UCHL1 block
COc1ccc2c(C)nc(Nc3nc(C)cc(-c4ccccc4)n3)nc2c1,-4,0,-6,1
Cc1nc(NC2CCCc3ccccc32)c2c3c(sc2n1)CCCC3 (stereo not given),-6,5,5,-1
COc1ccc(NS(=O)(=O)c2cc(-c3cnc(C4CC4)o3)ccc2C)cc1OC,0,-2,1,-1
Cn1cc(C(=O)NCCC2=CCCCC2)c(S(=O)(=O)N2CCCCC2)n1,-8,-48,-4,0
COc1ccc(-c2nc(-c3cn(-c4ccccc4)nn3)no2)c(OC)c1,35*,5,20,2
O=c1[nH]c(C2CCN(S(=O)(=O)c3ccc(S(=O)(=O)N4CCOCC4)cc3)CC2)nc2c1nnn2Cc1ccc(F)cc1,8,30*,45*,31*
CNC(=O)c1ccc2c(c1)CCN2C(=O)C1CCCC1,8,-1,-5,0
CCc1nc2c(C#N)c(-c3ccc(Cl)cc3)ccn2n1,32*,-45,24,7
Cc1cc(CSc2ncccc2C(=O)Nc2ccnn2Cc2cccnc2)no1,81*,4,-1,2
CC(CCC(=O)NCC(=O)O)C1CCC2C3CCC4C[C@H](O)CC[C@]4(C)C3C[C@H](O)[C@]12C (stereo not given in full),-21,-1,9,-2
COc1cccc(Cn2nc3n(CC(C)C)c(=O)c4ccc(C(=O)NCC(C)C)cc4n3c2=O)c1,36*,5,8,0
O=C(Cn1c(=O)c2ccccc2n(CC(=O)Nc2cc(Cl)cc(Cl)c2)c1=O)NCc1ccco1,12,2,35*,0
COc1ccccc1/C=C/C(=O)Nc1cc(C)nn1-c1ccccc1,13,3,-3,5
CC(C)CCCCCCCCCCCC(=O)O,6,-18,30*,4
COc1ccc(-n2c(=O)c3ccc(C(=O)NCCc4ccccc4)cc3n(CC(=O)NCc3ccco3)c2=O)cc1,25,-15,44*,6
COc1ccc(-c2noc([C@@H]3CCCN3Cc3cccnc3)n2)cn1,-12,-4,-2,-2
Cn1cc(NC(=O)Nc2cccc(C(F)(F)F)c2)c2ccccc2c1=O,88*,-34,68*,27
Cc1sc2ncnc(NS(=O)(=O)c3ccc(Cl)cc3)c2c1C,2,-54,-5,-5
Cc1cccc(CNC(=O)c2c(N3CCCC3=O)c3cc(C)ccc3n2C)c1,9,2,3,2
Cc1nnc(-c2c(C)[nH]c(C)c2S(=O)(=O)NCc2ccc(F)cc2)o1,-10,0,0,-1
COc1ccc(COc2ccc3c(C)c(CC(=O)N4CC[C@@]5(O)CCCC[C@H]5C4)c(=O)oc3c2)cc1,8,4,62*,-3
O=C(NCc1ccc(F)cc1)C1CCCN(S(=O)(=O)N2CCOCC2)C1 (stereo not given),-10,1,0,-2
COc1cccc(NC(=O)Cn2c(=O)n(CCCC(=O)NCc3ccco3)c(=O)c3ccccc32)c1,16,-1,5,1
O=C(Nc1cccc(Cl)c1)c1ncn2c1CNS(=O)(=O)c1ccccc1-2,12,-61,37*,6
O=c1c2ccccc2nc(-c2ccccc2)n1C1CCS(=O)(=O)C1 (stereo not given),9,2,3,0
SMILES,OTUD3 inh,USP7 block,USP10 inh,UCHL1 block
N#Cc1ccccc1NC(=O)c1cc2c(s1)-c1ccccc1S(=O)(=O)C2,56*,8,49*,3
O=C(/C=C/C=C/C=C/C1CCCCC1)NC1=C[C@@](O)(/C=C/C=C/C=C/C(=O)NC2=C(O)CCC2=O)[C@@H]2O[C@@H]2C1=O,73*,45*,-5,47*
Cc1cc(NC(=O)Cn2c(=O)n(Cc3ccco3)c(=O)c3ccc(C(=O)NCCc4ccccc4)cc32)n[nH]1,77*,3,66*,18
C[C@@H]1OC2=C(C(=O)c3cccc(O)c3C2=O)[C@H](O)[C@@H]1O,67*,-116,49*,32*
CCOc1ccc2c(c1)c(=O)c(C(=O)c1ccccc1)cn2CC(=O)Nc1ccc2c(c1)OCCO2,12,8,53*,6
Cc1nnc(-c2ccc3ccn(CC(=O)N4CCCc5ccccc54)c3c2)o1,2,-27,85*,51*
O=C(NCc1ccco1)c1nn(C23CC4CC(CC(C4)C2)C3)cc1[N+](=O)[O-],10,-6,0,0
O=C(Nc1ccc(-n2cccc2)cc1)c1cccc([N+](=O)[O-])c1,0,0,19,-4
CCCC(O)CCCCCCCc1cc(O)cc(O)c1C(=O)OC(CCC)CCCCCCCc1cc(O)cc(O)c1 (stereo not given),19,0,76*,6
O=C(Nc1nnc(-c2ccc(F)cc2)s1)c1c(F)cccc1F,11,-6,-3,-10
C=C(C)CSc1nc(SCCC)nc2sc3c(c12)CC(C)(C)OC3,-1,2,2,-1
OCC1CCN(Cc2ccc(N3CCN(Cc4c[nH]c5ccc(Cl)cc45)CC3)nc2)CC1,-13,-6,-5,-1
CCCCCCCCC/C=C/C(=O)CCc1c(O)c(C=O)c2c(c1O)C(=O)OC2O (stereo not given),75*,87*,45*,86*
O=C(Cn1c(=O)c2ccccc2n(CC(=O)Nc2cccc(F)c2)c1=O)NCCc1ccccc1,25,17,30*,2
O=C(c1ccc(-c2cccc(Cl)c2Cl)o1)N1CCN(C(=O)C2CC2)CC1,-13,-3,-5,-1
Cc1cc(C)n2ncc(C(=O)N3CCOCC3)c2n1,14,6,2,2
O=C(COc1nsnc1N1CCOCC1)Nc1ccccc1F,81*,0,2,-2
COc1ccc(OC)c(NC(=O)c2ccc(-n3nnnc3SC)cc2)c1,-5,-3,1,1
O=C(NC1(O)C(=O)c2ccccc2C1=O)c1cccc2c1-c1ccccc1C2=O,23,-64,9,22
CC(=O)Nc1ccc(C(=O)Nc2cc(-c3ccccn3)no2)cc1,4,7,0,1
CC1(C)CCCN(C(=O)CN2CCC3(CCC2=O)CNC(=O)c2ccccc2O3)C1 (stereo not given),-6,-1,-1,-5
COCCN1CCOCC2(CCCN(C(=O)c3nn(C)c4ccccc34)C2)C1 (stereo not given),-2,-4,-3,-5
CCOc1ccc2c(c1)c(=O)c(C(=O)c1ccc(C)cc1)cn2CC(=O)Nc1ccc(C)cc1,7,60*,62*,24
FC(F)(F)c1cccc(-c2cc3nc(NCCc4ccncc4)ccn3n2)c1,-20,-1,-10,-2
CCn1cc(NC(=O)CN2CCC3(CC=CCOC3)CC2)c(C)n1,46*,7,2,0
O=c1[nH]c(C2CCN(S(=O)(=O)c3ccc(S(=O)(=O)NC4CCCC4)cc3)CC2)nc2c1nnn2Cc1cccc(Cl)c1,2,10,37*,6
CC(=O)c1cccc(NC(=O)c2cc(-c3cccnc3)n[nH]2)c1,-2,1,7,5
